This passage reports activation results from PubChem BioAssay AID743398 (Broad Institute, 2014).

The campaign covered roughly 300,000 compounds. About 3,600 (1.2%) were called active. The sample holds actives, similar compounds and a random draw of the others, so the mix is not that of the screen. Unmarked numbers belong to inactive results. Rule as the data show it: active = activation above about 30% (passing the limit was not always enough); inconclusive = no clear call, values can overlap the other calls.

A short description of the experiment: Wnt/beta-catenin pathway activators, primary screen, cell-based, plate reader, single point (AID 743398).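 Also: 0% = neutral control wells and 100% = positive control wells.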 Conditions: Wnt/beta-catenin reporter cell assay, activator, at 9.35 µM, stronger effect = higher value.
Turning to `Cc1sc2ncnc(N3CCC(C(=O)Nc4ccc(F)cc4Cl)CC3)c2c1C`, the activation was -1.16%. In the case of `OCCC#Cc1ccc(N2C(c3ccsc3)=Cc3ccc(F)cc3C2c2c[nH]c3ccccc23)cc1` (stereo not given) it was -4.42%; in that of `Cc1ccc(C(=O)NNC(=O)c2cccs2)cc1`, 6.9%.

For the molecule `Cn1c(-c2ccc(C(F)(F)F)cc2)cc2onc(-c3ccccc3)c2c1=O`, the activation is 23.3%. In the case of `CC(=O)Nc1ccc(C(=O)NNC(=O)CCCCC(=O)NNC(=O)c2ccc(NC(C)=O)cc2)cc1` it was 1.15%. The same measure for `O=C(Nc1ccncc1)c1cc2ccccc2o1`: -4.19%.

Turning to `O=C(C(=O)N1CCC(CNS(=O)(=O)Cc2ccccc2)CC1)c1cc2ccccc2o1`, the activation was -4.41%. The same measure for `Cn1nc(N)c2ncc(C(Cl)(Cl)Cl)nc21`: -2.14%.

As for `CC(C)CNc1cccc2c1S(=O)(=O)N[C@H](C)CO2`, the activation is -4.07%. The same measure for `c1ccc2c(c1)nnn2-c1ccncc1`: -1.47%. As for `CCOC(=O)N1CCC(Nc2c(NCCCN3CCN(CC)CC3)c(=O)c2=O)CC1`, the activation was 1.91%.

Consider `Cc1cccc(OCC(=O)Nc2ccccc2F)c1`, for which the activation was 22.2%.

Regarding `O=C(CNC(=O)c1ccccc1)Oc1ccc([N+](=O)[O-])cc1`, the activation is -0.597%.

As for `COC(=O)c1cc2c(c3c4cc(F)ccc4n(S(=O)(=O)c4ccccc4)c13)C(=O)N(Cc1ccccc1OC)C2`, the activation was -6.32%. In the case of `C[C@H]1[C@H](c2ccccc2)Oc2cc(Br)ccc2S(=O)(=O)N1Cc1cccc(F)c1` it was -3.84%; in that of `O=C(c1ccc(N2CCOCC2)c([N+](=O)[O-])c1)N1CCN(c2ccccc2F)CC1`, -6.11%; in that of `CSCCC(c1nnnn1Cc1ccccc1)N1CCN(C/C=C/c2ccccc2)CC1` (stereo not given), -2.2%. The same measure for `COc1ccccc1-c1ccc([C@@H]2C[C@H]3[C@H](CON3C)CN2S(=O)(=O)c2cc(Cl)cc(Cl)c2)cc1`: -3.43%. Take `COc1ccc(OCc2cc(C(=O)NCC3(C)COC3)no2)c(Cl)c1`: the activation was 7.69%.

Consider `O=C(CSc1nc2ccccc2o1)N/N=C/c1ccccc1C(=O)O`, for which the activation was 25.7%. Take `CC(C)(C)CC(=O)Nc1nc(C(N)Cc2ccc(C(F)(F)F)cc2)cs1` (stereo not given): the activation is -3.02%. In the case of `O=C(CC(CC(=O)c1ccccc1)c1ccco1)c1ccccc1` it was 0.593%; in that of `CN(C)S(=O)(=O)c1cc(C(=O)Nc2ccn(C)n2)c(Cl)cc1Cl`, 1.22%.

Turning to `CCOc1ccccc1C(=O)N1CCC[C@@H]1C(=O)N1CCC[C@H]1C(=O)NCc1ccccc1`, the activation was 1.73%. `O=C(c1ccc(N2CCCC2=O)cc1)N1CCN(c2ccc(C(F)(F)F)cc2[N+](=O)[O-])CC1`: the activation is -1.11%. In the case of `Cc1cc(C)c[n+](-c2nc3ccccc3nc2[N-]S(=O)(=O)c2cccs2)c1`, the activation was -2.64%. The same measure for `O=C(NCCS(=O)(=O)NCc1ccc(Cl)cc1)c1ccccc1`: -1.51%.

For `O=[N+]([O-])c1ccccc1N/N=C1\CCc2ccccc21`, the activation is 47.7% (active).

`CCc1cc(-c2nnn(CCC3COCCO3)c2CC)ccc1-c1cn(Cc2ccc3ccccc3c2)nn1` (stereo not given): the activation is -3.93%. The same measure for `CCOC(=O)N1CCC(Nc2c(NCCN3CCN(c4cccc(Cl)c4)CC3)c(=O)c2=O)CC1`: -0.679%; for `O=C(CSc1nc2ccccc2[nH]1)c1cccs1`: 58.5% (active); for `CN(C)C(=O)N1CCN(C(=O)[C@@H](Cc2ccccc2)NC(=O)[C@H]2O[C@@H](n3ccc(N)nc3=O)[C@H](O)[C@@H]2O)CC1`: -0.987%. In the case of `COc1ccc(-c2ccccc2C2Cc3nnccc3CN2C(=O)Nc2ccccc2)cc1` (stereo not given) it was -2.13%. Consider `CCc1nc2c(OCCOc3ccccc3)cccn2c1N(C)C(=O)c1cccs1`, for which the activation is -2.69%. In the case of `O=c1oc2ccccc2cc1-c1csc(Nc2ccc(O)cc2)n1` it was 48% (active).

As for `CN(CCc1ccccc1)C(=O)c1cccc(NC(=O)Cc2cccc(NC(=O)C3CCCN(C(=O)C4CCC4)C3)c2)c1` (stereo not given), the activation was -3.51%. On to `CC(=O)Nc1ccc(C(=O)/C=C/c2ccc[nH]2)cc1`, for which the activation is 42.8% (active). In the case of `O=C(Nc1ccc(Cl)cn1)c1ccccc1-c1ccccc1` it was -0.296%. The same measure for `CCc1ccccc1NC(=O)CSc1nnc(CCNC(=O)OC(C)(C)C)o1`: -2.11%; for `Nc1[nH]c(C(=O)c2ccc(Br)cc2)c(-c2ccc3c(c2)OCO3)c1C(=O)NCCc1c[nH]c2ccccc12`: 0.212%; for `O=C(CSc1ccc([N+](=O)[O-])cn1)Nc1ccc(N2CCOCC2)cc1`: 34.8% (active).

For `Cc1ccc(Cc2nc(-c3cccc(C)c3)no2)cc1`, the activation was 16.6%. As to `O=C(O)CCCCc1nc2ccccc2s1`, the activation was -1.61%. On to `CC(C)c1ccc(/C=C/C(=O)NCCCN2CCOCC2)cc1`, for which the activation was -3.21%. As to `O=C(CNC(=O)c1ccccc1F)c1ccc(Br)cc1`, the activation was 39% (active). In the case of `COc1cccc(-c2cnc3c(NC(C)=O)cc(-c4cccc(NC(C)=O)c4)cn23)c1`, the activation was -2.59%. In the case of `CCN(CCn1cccn1)Cc1cn[nH]c1-c1ccc(OC)cc1F` it was 33.5% (active); in that of `Cc1ccc(C)c(CN2CCC(CNC(=O)C3CCCN(c4ncnc5c4nc4n5CCCCC4)C3)CC2)c1` (stereo not given), 2.22%. The same measure for `CCOC(=O)[C@]12CCCC=C1N(CCC1=CCCCC1)C(=O)[C@H](CC(=O)N1CCSCC1)C2`: -2.19%; for `CC(C)C[C@H](NC(=O)C1CCC(CNC(=O)[C@@H]2CCCN2C(=O)OC(C)(C)C)CC1)C(=O)O` (stereo not given in full): 1.33%; for `CCCCCCN1C[C@H](O)[C@@H](n2cc(C3CC3)nn2)C[C@@H]1c1ccc(Cl)cc1`: 0.514%. Consider `COc1ccc(Nc2ccc3ccccc3c2)cc1`, for which the activation is 50.4% (active).

On to `COC(=O)c1c(NC(C)=O)sc(C(=O)Nc2ccccc2OC)c1C`, for which the activation was -1.17%. Turning to `COC(=O)[C@]12C[C@H](CC(=O)N3CCN(C(=O)C4CC4)CC3)C(=O)N(Cc3ccc4c(c3)OCO4)C1=C[C@H](C(C)(C)C)O[C@@H]2C`, the activation is -4.23%.

Consider `CCCCOc1ccc(-c2nnc(-c3ccco3)o2)cc1`, for which the activation is 46.7% (active).

`COc1cccc(-c2nc3nc(C)cc(C)n3c2NC2CCCCC2)c1`: the activation is 5.8%. The same measure for `Cc1ccc(-c2nc3c(Cl)cc(C(F)(F)F)cn3c2Cc2cccc(Cl)c2)cc1`: -3.09%; for `COc1ccc(-c2[nH]ncc2CN(C)Cc2cccnc2)c(F)c1`: 8.31%; for `O=C(Nc1ccc(F)cc1)c1cc2c(s1)CCCC2`: 53% (active).

With `CCOC(=O)/C=C/c1ccccc1O`, the activation was -1.18%. On to `FC(F)(F)c1ccnc(Oc2ccc(C3=NCCS3)cc2)c1`, for which the activation was 50.4% (active). Regarding `O=C(CCCN1C(=O)C(c2ccccc2)Oc2cccnc21)Nc1ccccc1Br` (stereo not given), the activation is -1.84%. As to `Cn1c(CCN2CCN(c3ccccn3)CC2)nc2cc(NS(=O)(=O)c3ccc(F)cc3)ccc21`, the activation was -2.6%. In the case of `CCCc1nc2c3ccccc3ccn2c1Cc1ccccc1C(F)(F)F` it was -0.94%. Regarding `O=C(COc1ccc(Br)cc1F)NCC1(N2CCCCC2)CCCCC1`, the activation is -3.51%.

With `COc1ccc(OCCC(=O)c2ccc(OC)cc2)cc1`, the activation is -1.86%.

On to `Cc1ccc(C(=O)c2c(NC(=O)c3ccncc3)sc3c2CCCC3)cc1`, for which the activation was 38.4% (active). The same measure for `COc1cc2ccccc2cc1C(=O)Nc1ccncc1`: 11.7%.

Regarding `CCCCCCCCN1C(=O)[C@@H](CC(=O)NCCCC)C[C@@]2(C(=O)OC)C1=C[C@H](C(C)(C)C)O[C@@H]2C`, the activation is -3%. In the case of `COC(=O)C1=C(C)N(Cc2ccccc2C(F)(F)F)C(=NCC2CC2)NC1c1cccc(Cl)c1` (stereo not given) it was -1.87%; in that of `CCCN1C(=O)c2[nH]nc(-c3ccccc3)c2C1c1ccccc1` (stereo not given), 0.123%; in that of `Cc1noc(C)c1C(=O)Nc1ccccn1`, -1.19%.

With `Cc1cc(O)c(NC(=O)c2ccc(C)c([N+](=O)[O-])c2)cc1C`, the activation is 4.77%. In the case of `COc1cccc(/C=N/Nc2ccc(Cl)nn2)c1` it was 10.5%; in that of `COc1ccc(N=C(C)c2sc3ccccc3c2O)cc1`, 50.3% (active).

For `Cc1cc(C)c(C#N)c(SCC(=O)Nc2ccccc2)n1`, the activation was 39.1% (active). With `COC(=O)c1sc(-c2ccc(C(C)(C)C)cc2)cc1NC(=O)/C=C/C(=O)O`, the activation was 34.5% (active). `CSCCC(NC(=O)COc1ccccc1)C(=O)N1CCN(c2cccc(C(F)(F)F)c2)CC1` (stereo not given): the activation was -3.61%. With `COc1ccc(Cc2nc3ccc(C(=O)NCC4CCOCC4)cc3o2)cc1OC`, the activation was 7.09%.

In the case of `CS(=O)(=O)/C(C#N)=C/c1cccn1S(=O)(=O)c1ccc([N+](=O)[O-])cc1`, the activation was -1.05%. In the case of `CC(C)Oc1ccc(CN2CCC2(C)C(=O)NCc2ccc(C(F)(F)F)cc2)cc1` (stereo not given) it was -2.84%. In the case of `CC(C)C[C@H](NC(=O)CC1CCCC1)C(=O)N1CCC[C@H]1C(=O)NCc1ccccc1` it was 3.46%. In the case of `Cc1ccc(-n2c(C)cc(/C=C(\C#N)C(=O)NCC3CCCO3)c2C)cc1` (stereo not given) it was 38.2% (active); in that of `COC(=O)c1cc2c(c3c4ccccc4n(S(=O)(=O)c4cccc(C)c4)c13)C(=O)N(Cc1ccccc1)C2`, -4.66%; in that of `Cc1ccc(S(=O)(=O)N2CC3C(=O)C[C@@H](c4ccccc4Cl)N(S(=O)(=O)c4ccc(C)cc4)C3CC2c2ccccc2)cc1` (stereo not given in full), -1.39%.
